In PubChem BioAssay:
Results filed as inconclusive are left out. Calls of active or inactive are those of the source. Rule as the data show it, unless noted: active = response above about 15%; inactive = the rest.

Tests used:
[1] = rapamycin-like changes in RPL19A-GFP expression – cell-based, S. cerevisiae, multiplex flow cytometry, primary screen (AID 1862; in the data active = percent of DMSO control GFP below about 86%;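 also: lower values mimic rapamycin by blocking the RPL19A rise seen in DMSO cells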); details: S. cerevisiae RPL19A-GFP strain, flow cytometry fluorescence, 3 h; at 10 µM; stronger effect = lower value
[2] = TOR pathway GLN3 branch reporter MEP2-GFP changes – S. cerevisiae, multiplex flow cytometry, primary screen (AID 1867;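 active = GFP response, as percent of the DMSO control, above the screen-wide mean plus 3 SD, about 139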;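 also: median GFP channel fluorescence of barcode-gated MEP2-GFP cells measured by flow cytometry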); details: S. cerevisiae MEP2-GFP strain, 3 h, at 10 µM, stronger effect = higher value, 100% means same as DMSO wells
[3] = TOR pathway RTG branch CIT2 reporter changes – S. cerevisiae, GFP fusion, multiplex flow cytometry, primary screen (AID 1870;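 active = percent response above a set limit, the screen-wide mean plus 3 SD, cut at about 130% in these data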;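 also: barcoded CIT2-GFP strain pooled with four other GFP strains with rapamycin as positive control; median GFP fluorescence per well over plate mean of DMSO wells so 100% = DMSO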); details: S. cerevisiae CIT2-GFP expression, 3 h, at 10 µM, stronger effect = higher value
[4] = TOR pathway LAP4-GFP level changes – S. cerevisiae, multiplex flow cytometry, primary screen (AID 1873;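 active = GFP signal, as percent of the solvent control, above the screen mean plus 3 SD, about 149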); details: S. cerevisiae LAP4-GFP expression, 3 h, at 10 µM, stronger effect = higher value
[5] = yeast AGP1-GFP level changes, GLN3 branch – cell-based, multiplex flow cytometry, S. cerevisiae, primary screen (AID 1887;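 active = GFP signal above the screen-wide mean plus 3 SD, that is over about 124.5% of the solvent control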;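 also: AGP1-GFP fusion strain of S. cerevisiae within a five-strain barcoded multiplex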); details: 3 h, at 10 µM, stronger effect = higher value
[6] = reduced mouse 2C T cell binding to pMHC/ICAM-1 vesicles – MLPCN validation set, flow cytometry, LFA-1/ICAM-1 modulator project, pilot screen (AID 2523;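 active = response below a set limit, under 55% cells CD8-positive and vesicle-bound, and CD8 cells' 90th-percentile brightness under 279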;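 as to vesicle binding response: mean PE anti-B7-1 fluorescence of CD8+ cells relative to row control; 100% = QL9-loaded vesicles with DMSO vehicle in the same plate row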); details: 2C mouse CD8+ T cells, at 7 µM, stronger effect = lower value; double positive events: measured here: CD8+/vesicle+ event percentage
[7] = biological target: Integrin beta-1 (Homo sapiens) + Integrin alpha-4 (Homo sapiens) (UniProt P13612+P05556); test: alpha4beta1 integrin LIBS antibody binding reduction – U937 cells, HUTS-21 mAb, flow cytometry, validation set, VLA-4 allosteric modulator project, pilot screen (AID 2674;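 active = inhibition above 50%, about 3 SD of the validation set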;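 also: antibody binding induced by the VLA-4 ligand LDV present at three times its Kd; 0% = LDV ligand with antibody and no compound and 100% = antibody without LDV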); details: HUTS-21 LIBS mAb binding, at 6.7 µM, stronger effect = higher value, binding induced by LDV ligand
Sequence of Integrin beta-1 (Homo sapiens) + Integrin alpha-4 (Homo sapiens) (P05556 whole entry, looked up): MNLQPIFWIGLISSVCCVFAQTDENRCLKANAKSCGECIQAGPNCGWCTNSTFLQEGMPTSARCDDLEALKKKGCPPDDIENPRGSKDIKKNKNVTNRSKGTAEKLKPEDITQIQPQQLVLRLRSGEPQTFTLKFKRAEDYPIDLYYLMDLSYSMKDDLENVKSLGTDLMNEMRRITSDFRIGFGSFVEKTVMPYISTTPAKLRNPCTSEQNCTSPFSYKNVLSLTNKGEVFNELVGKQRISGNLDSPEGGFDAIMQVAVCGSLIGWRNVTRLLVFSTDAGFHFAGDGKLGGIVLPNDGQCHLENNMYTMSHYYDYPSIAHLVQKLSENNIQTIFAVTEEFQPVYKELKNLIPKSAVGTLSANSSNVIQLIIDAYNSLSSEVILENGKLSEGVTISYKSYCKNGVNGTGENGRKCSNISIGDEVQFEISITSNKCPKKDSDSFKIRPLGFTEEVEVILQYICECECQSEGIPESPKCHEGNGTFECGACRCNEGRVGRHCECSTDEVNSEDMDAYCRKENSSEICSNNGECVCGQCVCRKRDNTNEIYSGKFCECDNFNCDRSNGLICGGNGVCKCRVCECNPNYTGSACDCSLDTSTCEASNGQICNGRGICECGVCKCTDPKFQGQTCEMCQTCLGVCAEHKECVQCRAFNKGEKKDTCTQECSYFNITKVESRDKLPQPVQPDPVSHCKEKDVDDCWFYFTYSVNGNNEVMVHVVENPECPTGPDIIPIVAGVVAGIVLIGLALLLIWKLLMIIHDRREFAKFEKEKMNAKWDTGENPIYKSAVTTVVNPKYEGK
Sequence of Integrin beta-1 (Homo sapiens) + Integrin alpha-4 (Homo sapiens) (P13612 whole entry, looked up): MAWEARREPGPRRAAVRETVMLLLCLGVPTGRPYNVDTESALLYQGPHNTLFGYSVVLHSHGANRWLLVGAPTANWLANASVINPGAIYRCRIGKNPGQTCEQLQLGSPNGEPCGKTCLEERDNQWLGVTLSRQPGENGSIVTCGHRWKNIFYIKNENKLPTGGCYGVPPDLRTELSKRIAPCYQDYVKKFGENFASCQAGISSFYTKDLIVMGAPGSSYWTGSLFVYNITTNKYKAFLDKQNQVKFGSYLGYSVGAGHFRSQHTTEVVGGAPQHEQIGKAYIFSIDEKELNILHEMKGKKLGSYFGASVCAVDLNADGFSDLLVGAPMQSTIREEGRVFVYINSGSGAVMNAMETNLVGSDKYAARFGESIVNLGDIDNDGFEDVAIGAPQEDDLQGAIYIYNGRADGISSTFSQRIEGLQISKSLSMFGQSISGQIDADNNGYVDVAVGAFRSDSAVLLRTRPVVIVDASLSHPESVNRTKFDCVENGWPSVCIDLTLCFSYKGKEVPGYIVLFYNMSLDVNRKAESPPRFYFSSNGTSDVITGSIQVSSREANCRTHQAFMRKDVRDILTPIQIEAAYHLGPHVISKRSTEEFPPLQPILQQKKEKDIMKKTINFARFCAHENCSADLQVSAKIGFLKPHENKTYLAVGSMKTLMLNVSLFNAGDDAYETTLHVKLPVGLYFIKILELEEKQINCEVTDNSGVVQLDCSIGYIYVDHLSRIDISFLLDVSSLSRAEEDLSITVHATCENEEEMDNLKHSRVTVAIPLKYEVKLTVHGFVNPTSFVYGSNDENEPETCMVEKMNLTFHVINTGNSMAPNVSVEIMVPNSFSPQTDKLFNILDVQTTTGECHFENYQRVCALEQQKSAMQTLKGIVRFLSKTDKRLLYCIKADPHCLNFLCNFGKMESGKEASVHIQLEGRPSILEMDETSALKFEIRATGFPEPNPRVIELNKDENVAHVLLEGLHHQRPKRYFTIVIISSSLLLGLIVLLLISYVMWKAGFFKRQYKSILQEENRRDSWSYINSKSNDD

[8] = calorie-restriction mimetic ROS inhibitors, yeast – validation compound set, pilot screen (AID 2706;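 active = superoxide response below 65% of plate, a cut near 3 SD across the whole screen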;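 also: yeast exposed to compound for one week at 30 degrees C before staining; 100% = mean of all compound wells on the same plate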); details: S. cerevisiae aging, superoxide DHE fluorescence; at 10 µM; stronger effect = lower value
[9] = biological target: Beta-adrenergic receptor kinase 1 (Homo sapiens) (UniProt P25098); test: GRK2 binders displacing RNA aptamer, biochemical, validation, human GRK2, bead flow cytometry (AID 488806;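 active = aptamer binding inhibition above 30%, about 3 SD of noise from non-fluorescent compounds; inactive = inhibition at or below 30%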); details: bead-bound GRK2, FAM-aptamer displacement, at 10 µM, stronger effect = higher value
Sequence of Beta-adrenergic receptor kinase 1 (Homo sapiens) (P25098 whole entry, looked up): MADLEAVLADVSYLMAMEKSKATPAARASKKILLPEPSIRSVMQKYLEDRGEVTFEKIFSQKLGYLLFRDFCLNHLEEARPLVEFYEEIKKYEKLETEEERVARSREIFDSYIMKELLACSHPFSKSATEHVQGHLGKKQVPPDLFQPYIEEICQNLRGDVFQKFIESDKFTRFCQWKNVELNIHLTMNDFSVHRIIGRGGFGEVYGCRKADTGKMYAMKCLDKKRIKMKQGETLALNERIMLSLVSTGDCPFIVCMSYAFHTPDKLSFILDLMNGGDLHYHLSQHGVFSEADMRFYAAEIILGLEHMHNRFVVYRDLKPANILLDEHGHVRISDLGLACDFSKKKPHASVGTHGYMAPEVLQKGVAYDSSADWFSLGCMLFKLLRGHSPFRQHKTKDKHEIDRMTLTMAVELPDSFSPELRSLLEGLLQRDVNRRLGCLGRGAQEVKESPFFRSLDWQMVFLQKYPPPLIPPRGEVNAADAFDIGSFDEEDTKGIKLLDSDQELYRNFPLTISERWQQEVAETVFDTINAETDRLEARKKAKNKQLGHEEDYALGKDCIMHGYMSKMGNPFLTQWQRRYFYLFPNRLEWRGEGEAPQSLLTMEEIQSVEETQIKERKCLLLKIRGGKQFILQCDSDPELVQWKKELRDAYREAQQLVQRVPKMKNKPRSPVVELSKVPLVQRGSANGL

[10] = biological target: Beta-2 adrenergic receptor (Homo sapiens) (UniProt P07550); test: agonist-induced loss of surface beta2AR – cell-based, FAP fluorogen, flow cytometry, validation set, pilot screen (AID 504459;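 active = percent response above 42, roughly 3 SD of non-fluorescent test compounds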;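 also: agonist-driven loss of surface beta2AR via internalization measured by FAP dye flow cytometry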); details: Am2.2-beta2AR cells, at 10 µM, stronger effect = higher value
Sequence of Beta-2 adrenergic receptor (Homo sapiens) (P07550 whole entry, looked up): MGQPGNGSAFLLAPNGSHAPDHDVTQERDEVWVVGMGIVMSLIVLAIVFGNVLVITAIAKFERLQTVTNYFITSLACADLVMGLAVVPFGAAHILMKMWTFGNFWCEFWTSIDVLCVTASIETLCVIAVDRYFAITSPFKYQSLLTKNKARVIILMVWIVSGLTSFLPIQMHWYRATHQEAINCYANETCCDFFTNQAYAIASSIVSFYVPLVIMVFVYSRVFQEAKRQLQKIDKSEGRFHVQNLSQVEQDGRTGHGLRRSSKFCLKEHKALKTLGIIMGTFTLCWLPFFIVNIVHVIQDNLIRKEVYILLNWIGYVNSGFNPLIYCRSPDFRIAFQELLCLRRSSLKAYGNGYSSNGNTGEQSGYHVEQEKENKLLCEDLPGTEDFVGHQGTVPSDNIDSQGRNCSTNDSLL

[11] = biological target: AP-2 complex subunit beta (Homo sapiens) (UniProt P63010); test: beta-arrestin/AP2 interaction blockers – biochemical, validation set, GST-AP2 beads, flow cytometry, pilot screen (AID 504541;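 active = inhibition above 54%, about 3 SD of non-fluorescent compounds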;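 also: AP2 carries R879A mutation and is captured from E. coli lysate; bead-bound FITC arrestin peptide fluorescence measuring arrestin peptide binding to AP2; 0% = DMSO wells and 100% = excess unlabeled arrestin peptide control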); details: FITC arrestin peptide, at 10 µM, stronger effect = higher value, AP2 beta2 appendage fragment, R879A mutant
Sequence of AP-2 complex subunit beta (Homo sapiens) (P63010 whole entry, looked up, the tested form may be a part, one chain of several): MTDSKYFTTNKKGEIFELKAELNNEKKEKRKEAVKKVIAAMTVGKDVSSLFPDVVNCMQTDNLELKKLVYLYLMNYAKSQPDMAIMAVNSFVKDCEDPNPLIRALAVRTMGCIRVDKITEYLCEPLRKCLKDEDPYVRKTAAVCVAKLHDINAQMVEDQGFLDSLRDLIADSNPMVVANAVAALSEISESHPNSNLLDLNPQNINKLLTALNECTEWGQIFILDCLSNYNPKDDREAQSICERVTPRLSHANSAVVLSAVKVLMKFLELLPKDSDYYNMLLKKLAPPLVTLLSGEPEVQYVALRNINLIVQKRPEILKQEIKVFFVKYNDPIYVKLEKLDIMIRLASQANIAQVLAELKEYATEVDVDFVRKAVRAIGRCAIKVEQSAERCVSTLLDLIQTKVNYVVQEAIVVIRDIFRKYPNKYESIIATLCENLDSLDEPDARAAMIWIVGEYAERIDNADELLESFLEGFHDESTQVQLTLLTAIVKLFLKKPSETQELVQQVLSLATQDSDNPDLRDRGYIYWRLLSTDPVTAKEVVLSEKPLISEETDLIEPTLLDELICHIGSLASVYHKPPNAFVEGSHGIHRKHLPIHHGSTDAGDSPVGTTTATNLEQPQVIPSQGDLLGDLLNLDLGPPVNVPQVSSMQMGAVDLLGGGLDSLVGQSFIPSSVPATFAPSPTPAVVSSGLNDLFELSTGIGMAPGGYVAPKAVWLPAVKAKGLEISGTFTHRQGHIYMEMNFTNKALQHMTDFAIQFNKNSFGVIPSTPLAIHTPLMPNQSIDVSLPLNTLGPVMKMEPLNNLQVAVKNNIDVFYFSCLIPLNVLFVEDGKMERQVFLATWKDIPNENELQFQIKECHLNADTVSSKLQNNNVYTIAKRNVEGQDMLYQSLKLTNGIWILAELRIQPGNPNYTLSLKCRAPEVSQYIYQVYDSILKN

[12] = cytosolic pH regulators acting via V-ATPase – S. cerevisiae, pHLuorin, HTS validation (AID 504600); details: V-ATPase proton transport, at 10 µM, stronger effect = higher value;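 also: plate controls were DMSO for no effect and reference compound for full effect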
[13] = tested on: anti-desmoglein-3 scFv antibody binding to human DSG3; test: blockers of pathogenic pemphigus antibody–desmoglein-3 binding – biochemical, validation compound set, bead-based, flow cytometry, pilot screen (AID 588368;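 active = binding below the plate cutoff, the plate median minus 3 SD, with a reading above zero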;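 also: signal is the median channel fluorescence of bead-bound GFP antibody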); details: Protein G beads, DSG3-Fc, scFv-GFP binding, at 10 µM, stronger effect = lower value
[14] = Nile Red efflux blockade in pump-expressing yeast – validation compound set, multiplex, phenotypic, pilot screen (AID 588506;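 active = efflux inhibition above 0.42, the validation set average plus 4 SD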;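 also: Nile Red retained in cells so higher fluorescence means more efflux inhibition; 0 = negative control wells and 1 = enniatin B 25 µM full block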); details: S. cerevisiae pump-expressing triplex, Nile Red efflux flow cytometry; at 10 µM; stronger effect = higher value; the pumps come from Candida albicans
[15] = biological target: ATP-binding cassette sub-family B member 6 (Homo sapiens) (UniProt Q9NP58); test: blockers of ABCB6-driven porphyrin uptake – K562-ABCB6 cells, flow cytometry, validation set, pilot screen (AID 588550;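 active = inhibition above the screen-wide mean plus 3 SD, about 51%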;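 also: 0% = DMSO wells and 100% = benzethonium chloride 70 µM positive control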); details: K562-ABCB6 porphyrin accumulation, 1 h, at 10 µM, stronger effect = higher value
Sequence of ATP-binding cassette sub-family B member 6 (Homo sapiens) (Q9NP58 whole entry, looked up): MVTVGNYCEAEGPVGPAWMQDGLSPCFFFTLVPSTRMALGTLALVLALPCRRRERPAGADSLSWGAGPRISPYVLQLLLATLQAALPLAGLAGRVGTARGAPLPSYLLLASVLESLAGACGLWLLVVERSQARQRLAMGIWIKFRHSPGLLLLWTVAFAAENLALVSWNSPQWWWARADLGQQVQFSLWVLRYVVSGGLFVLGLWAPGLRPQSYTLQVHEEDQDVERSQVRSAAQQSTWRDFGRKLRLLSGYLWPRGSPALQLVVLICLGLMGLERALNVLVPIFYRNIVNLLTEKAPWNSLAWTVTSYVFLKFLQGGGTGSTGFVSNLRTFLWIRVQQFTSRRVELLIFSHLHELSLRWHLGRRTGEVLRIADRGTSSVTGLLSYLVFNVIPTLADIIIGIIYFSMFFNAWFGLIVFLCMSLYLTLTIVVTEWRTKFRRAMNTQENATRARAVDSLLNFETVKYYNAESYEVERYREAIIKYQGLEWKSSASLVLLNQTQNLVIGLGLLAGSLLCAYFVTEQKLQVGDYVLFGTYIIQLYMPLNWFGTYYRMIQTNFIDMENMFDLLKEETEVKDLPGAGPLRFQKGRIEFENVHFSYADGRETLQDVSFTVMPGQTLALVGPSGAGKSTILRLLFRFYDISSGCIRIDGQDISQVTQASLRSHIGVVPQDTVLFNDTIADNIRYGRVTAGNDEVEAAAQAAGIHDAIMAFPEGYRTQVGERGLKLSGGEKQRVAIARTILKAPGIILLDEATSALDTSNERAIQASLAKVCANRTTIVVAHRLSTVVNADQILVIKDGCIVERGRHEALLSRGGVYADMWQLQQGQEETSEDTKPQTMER

[16] = AML differentiation inducers, ER-HoxA9 marrow cells – cell-based, GFP/MAC1 double positive, flow cytometry, validation set, primary screen (AID 588685;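 active = differentiation response of at least 50%, scaled between solvent and reference control, from cells with both markers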;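 also: compound exposure lasts four days before antibody staining and flow analysis; 0% = DMSO wells and 100% = 5 µM fulvestrant positive control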); details: stronger effect = higher value, normalized: vehicle 0, fulvestrant 100

Structure (SMILES) | percent of DMSO control GFP [1] | GFP response vs DMSO [2] | percent response of DMSO control [3] | GFP response vs DMSO [4] | GFP response, % of DMSO [5] | double positive events [6] | vesicle binding response [6] | inhibition [7] | superoxide response (% of plate) [8] | aptamer binding inhibition [9] | response [10] | inhibition [11] | response [12] | binding (% of control) [13] | efflux inhibition (fraction of control) [14] | inhibition [15] | differentiation response [16]
O=c1[nH]c(=O)n(C2CCCO2)cc1F (centres undefined) | 93.5% (inactive) | 117% (inactive) | 97.9% (inactive) | 81.4% (inactive) | 95.6% (inactive) | 60.9% | 137% (inactive) | -17.8% (inactive) | 96.1% (inactive) | 7% (inactive) | -4.34% (inactive) | -10.2% (inactive) | 6.89% (inactive) | 110% (inactive) | 0.09 (inactive) | 14% (inactive) | 35.2% (inactive)
COc1cccc2c1OCC1COc3c(c(=O)n(C)c(=O)n3C)C21 (centres undefined) | 101% (inactive) | 108% (inactive) | 99.6% (inactive) | 130% (inactive) | 102% (inactive) | 64.4% | 201% (inactive) | 14.6% (inactive) | 95% (inactive) | -1% (inactive) | -9.55% (inactive) | 59.9% (active) | -4.7% (inactive) | 101% (inactive) | 0.08 (inactive) | 2% (inactive) | 13.6% (inactive)
Cc1ccc(-n2cc(CNCCN3CCOC3=O)c(-c3ccc(F)cc3)n2)cc1 | 103% (inactive) | 107% (inactive) | 108% (inactive) | 85% (inactive) | 96.5% (inactive) | 59.3% | 129% (inactive) | 9.63% (inactive) | 109% (inactive) | 2% (inactive) | -24.7% (inactive) | -0.44% (inactive) | -4.84% (inactive) | 104% (inactive) | -0.36 (inactive) | 4% (inactive) | -1.65% (inactive)
O=C(NC(=S)Nc1ccc(N2CCN(C(=O)c3ccccc3)CC2)cc1)c1cccs1 | 96.3% (inactive) | 126% (inactive) | 116% (inactive) | 77% (inactive) | 96.1% (inactive) | 51.4% | 106% (inactive) | -4.21% (inactive) | 101% (inactive) | 0% (inactive) | -15.7% (inactive) | -3.24% (inactive) | 1.01% (inactive) | 107% (inactive) | -0.28 (inactive) | 13% (inactive) | -0.82% (inactive)
c1cnc(N2CCN(Cc3ccc4c(c3)OCO4)CC2)nc1 | 101% (inactive) | 101% (inactive) | 102% (inactive) | 97% (inactive) | 103% (inactive) | 73.9% | 330% (inactive) | 2.93% (inactive) | 103% (inactive) | -1% (inactive) | 2.78% (inactive) | 2.85% (inactive) | 0.81% (inactive) | 105% (inactive) | 0.235 (inactive) | 2% (inactive) | -13.3% (inactive)
C[C@H](NC(=O)C1(c2ccccc2)CCN(C(=O)[C@H]2CSCN2C(=O)OC(C)(C)C)CC1)C(=O)O | 105% (inactive) | 103% (inactive) | 99.6% (inactive) | 110% (inactive) | 117% (inactive) | 62% | 161% (inactive) | 17.6% (inactive) | 95.1% (inactive) | 6% (inactive) | -18.9% (inactive) | -3.02% (inactive) | -2.91% (inactive) | 103% (inactive) | -0.09 (inactive) | 1% (inactive) | -1.05% (inactive)
NC(N)=N/N=C/c1c(Cl)cccc1Cl | 102% (inactive) | 105% (inactive) | 105% (inactive) | 101% (inactive) | 108% (inactive) | 67.2% | 169% (inactive) | -11.8% (inactive) | 81.5% (inactive) | -4% (inactive) | -0.34% (inactive) | 5.82% (inactive) | -3.91% (inactive) | 99.4% (inactive) | -0.085 (inactive) | -5% (inactive) | -13.3% (inactive)
